{"source": "PubChem BioAssay AID504594", "about": "(Broad Institute, 2011)", "note": "Out of some 2,000 compounds screened, fewer than 10 were called active.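 The calls were made as follows: active = growth inhibition of at least 75% in every replicate, which also brings the mean inhibition to 75% or more; inconclusive = mean inhibition 75% or more but some replicate under 75%; inactive = the rest.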 Only a sample is shown."}
{"assay": "growth inhibition of PfHsp90-dependent yeast, primary screen, antimalarial PfHsp90 inhibitor project, S. cerevisiae, BacTiter-Glo luminescence (AID 504594);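 also: 0% = DMSO neutral control wells and 100% = 20 µM radicicol control wells; higher value means stronger growth inhibition because the sign is flipped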", "settings": "S. cerevisiae expressing PfHsp90, BacTiter-Glo growth, 48 h; at 9.4 µM; hits give high values"}
{"compound": "Clc1ccc(CSC(Cn2ccnc2)c2ccc(Cl)cc2Cl)cc1", "note": "(stereo not given)", "growth inhibition": "95% (active)"}
{"compound": "CC(C)(C)C(O)C(Oc1ccc(Cl)cc1)n1cncn1", "note": "(stereo not given)", "growth inhibition": "96.5% (active)"}
{"compound": "Cn1c(O)c(C=NCCc2c[nH]c3ccccc23)c(=O)n(C)c1=O", "growth inhibition": "-4.75% (inactive)"}
{"compound": "C[N+]1(C)CCN(c2ccccc2)CC1", "growth inhibition": "4.14% (inactive)"}
{"compound": "COc1cc2c3cc1Oc1cc(ccc1O)C[C@@H]1c4c(cc(OC)c(O)c4Oc4ccc(cc4)C[C@H]3N(C)CC2)CCN1C", "growth inhibition": "-1.85% (inactive)"}
{"compound": "CCOc1ccc(N2C(=O)NC(=O)/C(=C\\c3cc(OC)c(OC)cc3[N+](=O)[O-])C2=O)cc1", "growth inhibition": "-0.939% (inactive)"}
{"compound": "O=C1NC(=O)C2(Cc3ccccc3N3CCCC32)C(=O)N1c1ccc(Cl)cc1", "note": "(stereo not given)", "growth inhibition": "-0.293% (inactive)"}
{"compound": "c1ccc(Cn2ccnc2)cc1", "growth inhibition": "-14.6% (inactive)"}
{"compound": "O=S(=O)(c1ccc(F)cc1)N1CCCCC1c1cccnc1", "note": "(stereo not given)", "growth inhibition": "-1.69% (inactive)"}
{"compound": "CN1CCN(C(=O)OC2c3nccnc3C(=O)N2c2ccc(Cl)cn2)CC1", "note": "(stereo not given)", "growth inhibition": "6.28% (inactive)"}
